# In PubChem BioAssay AID1259421 (Broad Institute, 2018):
# Where “and” joins values, the source holds several entries; their conditions need not be identical. Equal values may be shown once. The whole screen tested about 6,400 compounds, of which about 610 (9.5%) were called active. Cut-off read from the data, not from the text of the source: active = activity change below about -70%; inconclusive = no clear call, values can overlap the other calls; inactive = above that. This excerpt belongs to a sample that is enriched for actives. More than one record can exist for a structure, and the calls need not agree.
# Assay: T. gondii ME49Luc in HeLa cells, luciferase assay, 72 h, no IFN-y (AID 1259421)
# Conditions: stronger effect = lower value, concentration not given here
row,Structure (SMILES),"activity change, negative = inhibition"
1,O=C1CC[C@@H](C(=O)O)N1,4.43% (inactive)
2,CC(=O)OC(C)(C)[C@@H]1Cc2cc3ccc(=O)oc3cc2O1,-5.08% (inactive)
3,COC(=O)C(c1ccccc1Cl)N1CCc2sccc2C1 (stereo not drawn),6.54% (inactive)
4,Nc1nc(F)nc2c1ncn2[C@@H]1O[C@H](CO)[C@@H](O)[C@@H]1O,-26.8% (inactive)
5,OCCN1C[C@@H](O)[C@@H](O)C(O)C1CO (stereo partly drawn),10.9% (inactive)
6,C[C@]12CCC(=O)C=C1CCC1C2C(=O)C[C@@]2(C)C1CC[C@]2(O)C(=O)CO (stereo partly drawn),-0.365% (inactive) and 6.68% (inactive)
7,Nc1nc(-c2ccc(Cl)c(Cl)c2)c(-c2ccncc2)s1,-9.5% (inactive)
8,CS(=O)(=O)c1ccc(-c2nc(-c3ccc(F)cc3)c(-c3ccncc3)[nH]2)cc1,-5.72% (inactive)
9,N[C@@H]1CN(c2c(F)cc3c(=O)c(C(=O)O)cn([C@@H]4C[C@@H]4F)c3c2Cl)CC12CC2,-6.27% (inactive)
10,CCC(=O)OCC(=O)C1(OC(=O)CC)C(C)CC2C3CCC4=CC(=O)C=CC4(C)C3(Cl)C(O)CC21C (stereo not drawn),-2.98% (inactive)
11,COc1ccc(C2(O)CCC(N3CC[C@@H](NC(=O)CNC(=O)c4cccc(C(F)(F)F)c4)C3)CC2)cn1 (stereo partly drawn),4.89% (inactive)
12,Cc1cc(Nc2nc(N[C@@H](C)c3ncc(F)cn3)ncc2Cl)n[nH]1,2.85% (inactive)
13,COc1cc(/C=C/C(=O)O)cc(OC)c1O,-2.18% (inactive)
14,CCN(CC)CCNC(=O)c1ccc(NC(C)=O)cc1,6.42% (inactive) and 2.78% (inactive)
15,C/C=C/C(=O)N(CC)c1ccccc1C,14.6% (inactive) and 5.26% (inactive)
16,Cc1nnc(SCC2=C(C(=O)O)N3C(=O)[C@@H](N)[C@H]3SC2)s1,2.53% (inactive)
17,C[N+](C)(C)CCOP(=O)(O)OC[C@H](O)CO,7.52% (inactive)
18,COc1cc2ncnc(Nc3cccc(O)c3)c2cc1OC,10.5% (inactive)
19,COC(=O)c1cc(S(C)(=O)=O)ccc1OC,9.8% (inactive)
20,Fc1ccc2nc(CCC#Cc3ccccn3)cn2c1,1.01% (inactive)
21,CC(=O)O[C@H]1C[C@@]2(C)[C@@H](C[C@@H](O)C3[C@]2(C)CC[C@H]2[C@H](C)[C@H](O)CC[C@]32C)/C1=C(/CCC=C(C)C)C(=O)O (stereo partly drawn),-16.8% (inactive) and -21.5% (inactive)
22,CC(C)(C)NC(=O)[C@H]1CCC2C3CC[C@H]4NC(=O)C=C[C@]4(C)C3CC[C@@]21C (stereo partly drawn),-5.92% (inactive)
23,O=c1c(-c2cc(O)c(O)c(O)c2)coc2cc(O)c(O)c(O)c12,8.75% (inactive)
24,CC(C)[C@@H](N)C(=O)O,5.34% (inactive)
25,COc1ccc([C@@H]2CC(=O)c3c(O)cc(O[C@@H]4O[C@H](CO[C@H]5O[C@@H](C)[C@H](O)[C@@H](O)[C@H]5O)[C@@H](O)[C@H](O)[C@H]4O)cc3O2)cc1O,5.14% (inactive)

row,Structure (SMILES),"activity change, negative = inhibition"
1,C=C[C@@]1(C)CC(=O)[C@@]2(O)[C@](C)(O1)[C@@H](OC(C)=O)[C@@H](O)C1C(C)(C)CC[C@H](O)[C@@]12C (stereo partly drawn),6.95% (inactive)
2,O=C(O)Cc1nn(Cc2nc3cc(C(F)(F)F)ccc3s2)c(=O)c2ccccc12,19.5% (inactive)
3,CC(=O)O[C@H]1C[C@@H](O)C(C)(C)C2C[C@@H](OC(C)=O)[C@]3(C)C(CC[C@@]4(C)[C@H](c5ccoc5)OC(=O)C5OC543)[C@]21C (stereo partly drawn),-2.36% (inactive)
4,C[C@@H]1CN(CCCn2c3ccccc3c3ccccc32)C[C@H](C)N1,18.2% (inactive)
5,O=C(NCc1cccc(O)c1)Nc1nc(-c2ccncc2)cs1,-70.8% (active)
6,CCC[C@H](Nc1nc(-c2ccc(NC(=O)NCC)c(OC)c2)ncc1C)c1cccnc1,-75.6% (active)
7,C=C[C@]1(C)C[C@@H](OC(=O)CSC2C[C@H]3CC[C@@H](C2)N3C)[C@]2(C)[C@H](C)CC[C@]3(CCC(=O)[C@H]32)[C@@H](C)[C@@H]1O (stereo partly drawn),-18.6% (inactive)
8,Cc1ccc(-n2[nH]c(C)c(N=Nc3cccc(-c4cccc(C(=O)O)c4)c3O)c2=O)cc1C,-77.8% (active)
9,CCOc1ccccc1O[C@H](c1ccccc1)[C@H]1CNCCO1 (racemic),8.34% (inactive)
10,COc1ccccc1N1CCN(CCCCNC(=O)c2ccc(-c3ccc(C(C)=O)cc3)cc2)CC1,7.26% (inactive)
11,C#C[C@]1(O)CCC2C3CCC4=CC(=O)CC[C@@H]4C3CC[C@@]21CC (stereo partly drawn),-16.7% (inactive)
12,COc1cc(NS(C)(=O)=O)ccc1Cc1c2ccccc2nc2ccccc12,-78.8% (active)
13,Cn1cc(C2=C(c3cn(CCCSC(=N)N)c4ccccc34)C(=O)NC2=O)c2ccccc21,-58% (inactive) and -88.3% (active)
14,CC1(C)C(=O)N=C2c3ccccc3C(=O)C(=O)C21 (stereo not drawn),-89.1% (active)
15,CN[C@@H](C)[C@H]1[C@H](O)C[C@@]2(C)[C@@H]3CC[C@H]4C(C)(C)[C@@H](NC)CC[C@@]45C[C@@]35CC[C@]12C,6.16% (inactive)
16,COC[C@@H](c1ccc(C(F)(F)F)cc1)N1CCN(C2(C)CCN(C(=O)c3c(C)ncnc3C)CC2)C[C@@H]1C,5.59% (inactive)
17,CCOC(=O)[C@@H](CCc1ccccc1)N[C@H](C)C(=O)N1[C@@H]2CCC[C@H]2C[C@H]1C(=O)O,14.6% (inactive)
18,COc1ccc(-c2cc3c(C)nc(N)nc3n(C3CCC(OCCO)CC3)c2=O)cn1 (stereo not drawn),-79.8% (active)
19,CC(=O)NC(Cc1c[nH]c2ccccc12)C(=O)OCc1cc(C(F)(F)F)cc(C(F)(F)F)c1 (stereo not drawn),-1.95% (inactive)
20,CN(C)CC/C=C1/c2ccccc2Sc2ccc(Cl)cc21,-62.1% (inactive) and 35.6% (inactive)
21,NC(N)=NCCN1CCCCCCC1,8.88% (inactive)
22,CC1(C)CC(=O)c2c(C(F)(F)F)nn(-c3ccc(C(N)=O)c(NC4CCC(O)CC4)c3)c2C1 (stereo not drawn),-81.9% (active)
23,Cn1c2ccccc2c2c3c(c4c5ccccc5n(CCC#N)c4c21)CNC3=O,-94.9% (active)
24,C=CC(=O)Nc1cccc(Nc2nc(Nc3ccc(N4CCN(C(C)=O)CC4)cc3OC)ncc2C(F)(F)F)c1,15.7% (inactive)
25,CC(C)[C@@H](CS(=O)(=O)C(C)C)N1C(=O)[C@@](C)(CC(=O)O)C[C@H](c2cccc(Cl)c2)[C@H]1c1ccc(Cl)cc1,5.9% (inactive)

row,Structure (SMILES),"activity change, negative = inhibition"
1,CCOC(=O)NCC(Cc1ccc(OCCc2nc(-c3ccccc3)oc2C)cc1)N/C(C)=C/C(=O)c1ccc(C(F)(F)F)cc1 (stereo not drawn),-49.9% (inactive)
2,O=[N+]([O-])c1cncn1CCN1CCOCC1,23.6% (inactive)
3,CN(C)c1ccc(C(=O)NCCCCCCC(=O)NO)cc1,-59.9% (inactive) and -86.2% (active) and -94.9% (active)
4,NC(=O)N/N=C/c1ccc([N+](=O)[O-])o1,-68.6% (inactive) and -50.1% (inactive)
5,O=c1[nH]nc2c3c(cccc13)NC(CN1Cc3ccccc3C1)=N2,12.4% (inactive)
6,COC(=O)[C@]12CCC(C)(C)C[C@@H]1[C@@H]1C(=O)C=C3[C@]4(C)C=C(C#N)C(=O)C(C)(C)[C@@H]4CC[C@@]3(C)[C@]1(C)CC2,-87.4% (active)
7,N[C@@H]1[C@@H](O)[C@H](O)[C@@H](CO)O[C@H]1O,1.35% (inactive)
8,NC(=O)Nc1sc(-c2ccc(F)cc2)cc1C(N)=O,12.6% (inactive)
9,NCCCC(N)(C(=O)O)C(F)F (stereo not drawn),7.14% (inactive)
10,Cc1cc(=O)c(C(=O)N[C@@H](C(=O)N[C@@H]2C(=O)N3C(C(=O)O)=C(CSc4nnnn4C)CS[C@H]23)c2ccc(O)cc2)c[nH]1,9.23% (inactive)
11,COC(=O)[C@@]12OC[C@]34[C@H]([C@@H](O)[C@@H]1O)[C@@]1(C)CC(=O)C(=O)C(C)[C@@H]1C[C@H]3OC(=O)[C@H](OC(=O)/C=C(\C)C(C)C)[C@@H]24 (stereo partly drawn),-83.7% (active)
12,CC1CCC(NC(=O)N(CCCl)[NH2+][O-])CC1 (stereo not drawn),75.3% (inactive)
13,CC(C)OC(=O)c1cc2c(OCC(O)CNC(C)(C)C)cccc2[nH]1 (stereo not drawn),5.25% (inactive) and 2.42% (inactive)
14,Cn1cc(C(=O)OCC2CCN(CCNS(C)(=O)=O)CC2)c2ccccc21,1.88% (inactive) and 6.2% (inactive)
15,O=C(O)[C@H]1CN(C/C=C/P(=O)(O)O)CCN1,-6.53% (inactive)
16,CC(C)Oc1ccc2c(=O)cc(-c3ccccc3)oc2c1,458% (inactive)
17,O=C(O)COc1ccc(OCCNC[C@@H](O)COc2ccccc2)cc1,0.151% (inactive)
18,CC1C(=O)C(=O)[C@@H]2O[C@@H]2C1=O (stereo partly drawn),7.42% (inactive)
19,CS(=O)(=O)Nc1cc2occ(NC=O)c(=O)c2cc1Oc1ccccc1,15.7% (inactive)
20,O=C(NC1CCN(CCCCC2(C(=O)NCC(F)(F)F)c3ccccc3-c3ccccc32)CC1)c1ccccc1-c1ccc(C(F)(F)F)cc1,-89% (active)
21,C[C@H]1CC2C([C@@H](O)C[C@@]3(C)C2CC[C@]3(O)C(=O)CO)[C@@]2(C)C=CC(=O)C=C12 (stereo partly drawn),5.02% (inactive)
22,Cc1cc2nc3c(=O)[nH]c(=O)nc-3n(C)c2cc1C=O,9.97% (inactive) and 10.7% (inactive)
23,C[C@H](CCC(=O)O)[C@H]1CCC2C3C(=O)CC4CC(=O)CC[C@]4(C)C3CC(=O)[C@@]21C (stereo partly drawn),8.53% (inactive) and 10.4% (inactive)
